# Data: PubChem BioAssay (NCI)
# The panel holds about 83,000 compounds, 20% with a hit somewhere; the sample as a whole holds those more often.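 Values shown are percent growth following 48 h exposure of cells in 96-well plates to a single concentration of compound; below 10 was considered active.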 A number with no mark means an inactive call. Calls of active or inactive are those of the source.
# System: HT29 colon
# Experiment: NCI-60 one-dose screen, 48 h (100 = growth as untreated, 0 = no growth, -100 = all killed)
# Conditions: 10 µM unless noted
row,SMILES,growth
1,COc1cc2cc(Oc3ccc(NC(=O)Nc4ccc(Cl)c(C(F)(F)F)c4)cc3)c(C)nc2cc1OCCN1CCCCC1,-68% (active)
2,CN1CCN(c2ccc3nc(-c4ccc5nc(-c6ccc(C(F)(F)F)cc6)[nH]c5c4)[nH]c3c2)CC1,29.2%
3,Cc1c(C(=O)Nc2nc(-c3ccccc3)cs2)nnn1-c1ccccc1Br,16.3% [50 µM]
4,Clc1ccc(Nc2nc(Nc3ccccc3)nc(Nc3ccc(-c4cc(-c5ccc(Cl)cc5)on4)cc3)n2)cc1,-2.96% (active)
5,C=C1CC[C@@H]2[C@@](C)(CCC[C@]2(C)C(=O)O)[C@@H]1CC[C@H](CO)CCO,104%
6,COC(=O)CCC(=O)c1ccccc1,105%
7,COc1ncnc2c1ncn2C/C(Br)=C(\Br)CCl,-56.8% (active)
8,CN1CCC(OC2c3ccccc3CCc3ccccc32)CC1,90.1%
9,O=[N+]([O-])c1ccc(C=C2C(Cl)=C(Cl)C(Cl)=C2Cl)cc1,30.9%
10,COc1ccc(OC)c(/C=C2\Oc3cc(O)ccc3C2=O)c1,100%
11,COC(=O)[C@@]12CC[C@@H](C)[C@]3(C[C@@H](c4ccoc4)OC3=O)[C@H]1CC[C@@H]1O[C@@]12C,107%
12,COc1ccc(-c2nc3sc(C)cn3c2/C=C/C(=O)c2cc(OC)c(OC)c(OC)c2)cc1,60.1%
13,C=CC(=O)N1CC2(CC(n3nc(-c4ccc(Oc5ccccc5)cc4)c4c(N)ncnc43)C2)C1,31.7%
14,Cc1cc(=O)c2c(C)ccc(C)c2[nH]1,111%
15,O=C1CN2CCC1C/C2=C\c1ccnc2c(Cl)cccc12 (stereo unspecified),106%
16,O=C1c2ccccc2-c2nnc(-c3ccc(Br)cc3)cc21,82.5%
17,COc1ccc(-c2nn(-c3ccc(NC(=O)c4ccc(Cl)c(Cl)c4)cc3)cc2-c2ccncc2)cc1Cl,-27.7% (active)
18,O=c1oc2ccccc2cc1-c1csc(N=Nc2c(O)[nH]c3ccc(Cl)cc23)n1,101%
19,COc1cc2nc(N3CCC[C@H](NC4=CC(=O)c5ccccc5C4=O)C3)nc(N)c2cc1OC,-69.1% (active)

row,SMILES,growth
1,O=C1C(N2CCOCC2)=Cc2cccc3cccc1c23,92.4%
2,CCOC(=O)c1c(-c2cc(OC)c(OC)c(OC)c2)csc1N,71.9%
3,N#Cc1c(-c2cccc(F)c2)cc(-c2ccc(Br)s2)[nH]c1=O,118%
4,COc1ccc(NC(=O)c2ccc3c(c2)nc(-c2ccc(Cl)cc2)n3-c2cc(C(C)(C)C)[nH]n2)cc1,116%
5,Oc1cccc(Nc2nc(-c3ccccn3)cs2)c1,112%
6,O=S(=O)(/N=C1C=C/C(=N\S(=O)(=O)c2ccccc2)c2ccccc2\1)c1ccccc1,118%
7,O=C(COc1cccc(/C=C2\COc3ccccc3C2=O)c1)c1ccccc1,41.2%
8,Cc1ccc(S(=O)(=O)N2CCc3ccc(O)c4c3C2Cc2cc(Cl)ccc2-4)cc1 (stereo unspecified),103%
9,COc1ccc(OC)c(C2C(C#N)=C(N)Oc3cc(O)ccc32)c1 (stereo unspecified),95.4%
10,CC(=O)N(CC(O)CO)c1c(I)c(C(=O)NCCO)c(I)c(C(=O)NCC(O)CO)c1I (stereo unspecified),99.9%
11,N#CC1=C(N)Oc2cc(N)ccc2C1c1ccc(F)cc1 (stereo unspecified),46.4%
12,CCN(CC)CCCNc1ccc(C)c2sc3ccccc3c(=O)c12,-24.2% (active)
13,COc1ccc(/C=C2\Oc3cc(C)c(Cl)cc3C2=O)cc1OC,109%
14,Cc1nc2ccc(Cl)cc2n1C,98.8%
15,COc1ccc(/C=N/NC(=O)c2cnn(CC(O)Cc3ccccc3)c2N)cc1OC1CCCC1 (stereo unspecified),93.6%
16,COc1ccc(-c2csc3c2-n2cccc2C3=O)cc1O,23.9%
17,COc1cc(C(F)(F)F)ccc1-c1cc(-c2ccc(F)cc2)n[nH]1,92.5%
18,C[C@@H](Oc1cc(-c2cnn(C3CC4(CCNCC4)C3)c2)cnc1N)c1c(F)ccc(Cl)c1Cl,-56.6% (active)
19,CC(C)NCC(O)COc1ccc(CCOCC2CC2)cc1 (stereo unspecified),97.9%

# System: SNB-75 CNS
# Experiment: as above
# Conditions: 10 µM unless noted
row,SMILES,growth
1,COc1cc2cc(Oc3ccc(NC(=O)Nc4ccc(Cl)c(C(F)(F)F)c4)cc3)c(C)nc2cc1OCCN1CCCCC1,-57.9% (active)
2,CN1CCN(c2ccc3nc(-c4ccc5nc(-c6ccc(C(F)(F)F)cc6)[nH]c5c4)[nH]c3c2)CC1,29.6%
3,Cc1c(C(=O)Nc2nc(-c3ccccc3)cs2)nnn1-c1ccccc1Br,67.8% [50 µM]
4,Clc1ccc(Nc2nc(Nc3ccccc3)nc(Nc3ccc(-c4cc(-c5ccc(Cl)cc5)on4)cc3)n2)cc1,16.6%
5,C=C1CC[C@@H]2[C@@](C)(CCC[C@]2(C)C(=O)O)[C@@H]1CC[C@H](CO)CCO,94.8%
6,COC(=O)CCC(=O)c1ccccc1,117%
7,COc1ncnc2c1ncn2C/C(Br)=C(\Br)CCl,46.6%
8,CN1CCC(OC2c3ccccc3CCc3ccccc32)CC1,65.7%
9,O=[N+]([O-])c1ccc(C=C2C(Cl)=C(Cl)C(Cl)=C2Cl)cc1,81.5%
10,COc1ccc(OC)c(/C=C2\Oc3cc(O)ccc3C2=O)c1,88.6%
11,COC(=O)[C@@]12CC[C@@H](C)[C@]3(C[C@@H](c4ccoc4)OC3=O)[C@H]1CC[C@@H]1O[C@@]12C,86%
12,COc1ccc(-c2nc3sc(C)cn3c2/C=C/C(=O)c2cc(OC)c(OC)c(OC)c2)cc1,55.8%
13,C=CC(=O)N1CC2(CC(n3nc(-c4ccc(Oc5ccccc5)cc4)c4c(N)ncnc43)C2)C1,-13.6% (active)
14,Cc1cc(=O)c2c(C)ccc(C)c2[nH]1,101%
15,O=C1CN2CCC1C/C2=C\c1ccnc2c(Cl)cccc12 (stereo unspecified),85.5%
16,O=C1c2ccccc2-c2nnc(-c3ccc(Br)cc3)cc21,36.9%
17,COc1ccc(-c2nn(-c3ccc(NC(=O)c4ccc(Cl)c(Cl)c4)cc3)cc2-c2ccncc2)cc1Cl,59.4%
18,O=c1oc2ccccc2cc1-c1csc(N=Nc2c(O)[nH]c3ccc(Cl)cc23)n1,93.3%
19,COc1cc2nc(N3CCC[C@H](NC4=CC(=O)c5ccccc5C4=O)C3)nc(N)c2cc1OC,-83.5% (active)

row,SMILES,growth
1,O=C1C(N2CCOCC2)=Cc2cccc3cccc1c23,86.9%
2,CCOC(=O)c1c(-c2cc(OC)c(OC)c(OC)c2)csc1N,84.2%
3,N#Cc1c(-c2cccc(F)c2)cc(-c2ccc(Br)s2)[nH]c1=O,61.2%
4,COc1ccc(NC(=O)c2ccc3c(c2)nc(-c2ccc(Cl)cc2)n3-c2cc(C(C)(C)C)[nH]n2)cc1,77.8%
5,Oc1cccc(Nc2nc(-c3ccccn3)cs2)c1,94.3%
6,O=S(=O)(/N=C1C=C/C(=N\S(=O)(=O)c2ccccc2)c2ccccc2\1)c1ccccc1,96.1%
7,O=C(COc1cccc(/C=C2\COc3ccccc3C2=O)c1)c1ccccc1,71%
8,Cc1ccc(S(=O)(=O)N2CCc3ccc(O)c4c3C2Cc2cc(Cl)ccc2-4)cc1 (stereo unspecified),48.7%
9,COc1ccc(OC)c(C2C(C#N)=C(N)Oc3cc(O)ccc32)c1 (stereo unspecified),91.5%
10,CC(=O)N(CC(O)CO)c1c(I)c(C(=O)NCCO)c(I)c(C(=O)NCC(O)CO)c1I (stereo unspecified),95.6%
11,N#CC1=C(N)Oc2cc(N)ccc2C1c1ccc(F)cc1 (stereo unspecified),67.2%
12,CCN(CC)CCCNc1ccc(C)c2sc3ccccc3c(=O)c12,47.1%
13,COc1ccc(/C=C2\Oc3cc(C)c(Cl)cc3C2=O)cc1OC,101%
14,Cc1nc2ccc(Cl)cc2n1C,103%
15,COc1ccc(/C=N/NC(=O)c2cnn(CC(O)Cc3ccccc3)c2N)cc1OC1CCCC1 (stereo unspecified),74.2%
16,COc1ccc(-c2csc3c2-n2cccc2C3=O)cc1O,46.5%
17,COc1cc(C(F)(F)F)ccc1-c1cc(-c2ccc(F)cc2)n[nH]1,74.4%
18,C[C@@H](Oc1cc(-c2cnn(C3CC4(CCNCC4)C3)c2)cnc1N)c1c(F)ccc(Cl)c1Cl,-3.45% (active)
19,CC(C)NCC(O)COc1ccc(CCOCC2CC2)cc1 (stereo unspecified),99.3%
